Rows were chosen to be rich in hits. Some 4.2% of all compounds tested hit in one or more screens of this group.
GDH-TPI inh = GDH-TPI coupled enzyme inhibition counter-screen. 360,000 compounds, 1.2% hits. inhibition, % at 4.8 µM. GDH-TPI coupled enzyme counterscreen, NADH absorbance
RecA splice inh = blocks M. tuberculosis RecA intein splicing; P9WHJ3; cell-free RecA intein splicing, fluorescence; inhibition, % (test concentration not listed); 290,000 compounds, 0.75% hits; AID 2221; in the data active = inhibition above about 30%
Target sequence (P9WHJ3 whole entry, looked up, canonical isoform): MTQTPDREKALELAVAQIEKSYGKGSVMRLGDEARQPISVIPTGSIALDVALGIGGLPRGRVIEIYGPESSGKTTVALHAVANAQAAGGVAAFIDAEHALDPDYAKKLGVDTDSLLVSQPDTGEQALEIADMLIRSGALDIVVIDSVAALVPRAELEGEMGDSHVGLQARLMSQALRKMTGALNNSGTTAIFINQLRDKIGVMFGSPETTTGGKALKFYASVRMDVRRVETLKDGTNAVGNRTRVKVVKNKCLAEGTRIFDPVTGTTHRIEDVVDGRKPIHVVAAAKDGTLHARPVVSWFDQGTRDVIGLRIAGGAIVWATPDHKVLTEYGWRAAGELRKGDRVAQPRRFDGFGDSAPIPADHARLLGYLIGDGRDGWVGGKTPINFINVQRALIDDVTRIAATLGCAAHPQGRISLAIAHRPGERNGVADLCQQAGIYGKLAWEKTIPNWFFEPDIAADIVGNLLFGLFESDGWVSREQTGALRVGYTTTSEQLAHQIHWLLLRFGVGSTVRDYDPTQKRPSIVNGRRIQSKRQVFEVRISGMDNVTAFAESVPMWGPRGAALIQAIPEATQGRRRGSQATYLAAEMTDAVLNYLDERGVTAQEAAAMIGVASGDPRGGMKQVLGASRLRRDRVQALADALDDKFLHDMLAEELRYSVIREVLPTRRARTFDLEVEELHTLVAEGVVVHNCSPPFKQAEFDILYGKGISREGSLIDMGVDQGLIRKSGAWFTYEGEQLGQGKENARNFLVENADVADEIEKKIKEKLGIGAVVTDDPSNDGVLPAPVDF
Mtb FBA inh = Mtb fructose-bisphosphate aldolase inhibition | purified M. tuberculosis FBA, fluorescence read-out | inhibition, % at 1 µM | 360,000 compounds, 2.3% hits | AID 588726; in the data active = inhibition above about 27%
CCHF vOTU inh = blocks the CCHF virus ovarian tumor domain protease; CCHFV vOTU protease, Pep-AMC fluorescence; inhibition, % at 11.5 µM; 370,000 compounds, 0.55% hits; AID 651958
A number is an active result. Rule as the data show it, unless noted: active = inhibition above about 30%; inactive = the rest.

Screening CCn1c(SCC(=O)Nc2ccc(Cl)cc2)nnc1C1CC1 returned GDH-TPI inh inactive, RecA splice inh inactive, Mtb FBA inh inactive and CCHF vOTU inh inactive.
`Clc1ccc(-c2cn3cccnc3n2)cc1Cl` gave GDH-TPI inh inactive, RecA splice inh inactive, Mtb FBA inh 70 and CCHF vOTU inh inactive.
`O=C(COCc1ccccc1)NC1CCCCN(Cc2ccc(Cl)cc2)C1=O` (centres undefined) gave CCHF vOTU inh inactive.
`CC(C)(C)OC(=O)N/N=C/c1ccc(N2CCOCC2)s1` gave GDH-TPI inh 35.1, RecA splice inh inactive, Mtb FBA inh inactive and CCHF vOTU inh inactive.
For OC[C@@H]1[C@@H](c2ccccc2)C(c2ccc(F)cc2)=NN1c1ccccc1 the results were GDH-TPI inh inactive and Mtb FBA inh 46.
CCCn1c2c(c(O)c(C(=O)NC)c1=O)CCCC2 was read as GDH-TPI inh inactive, RecA splice inh inactive, Mtb FBA inh inactive and CCHF vOTU inh inactive.
For COc1ccc(-c2noc(-c3ccc4c(c3)OCO4)n2)cc1 the results were GDH-TPI inh inactive, RecA splice inh inactive, Mtb FBA inh inactive and CCHF vOTU inh inactive.
`Cc1c(C(=O)O)cccc1-c1ccc(/C=N/n2cnnc2)o1` gave GDH-TPI inh 31, RecA splice inh inactive, Mtb FBA inh inactive and CCHF vOTU inh inactive.
Screening Cc1nc(NC(=O)c2ccco2)sc1C(=O)Nc1ccc(Br)cc1 returned GDH-TPI inh 51.6, RecA splice inh inactive and Mtb FBA inh inactive.
For O=C(N/N=C1\CCCc2c1[nH]c1ccc(Cl)cc21)c1ccncc1 the results were GDH-TPI inh 40.7, RecA splice inh inactive, Mtb FBA inh inactive and CCHF vOTU inh inactive.
COc1ccc(CNC(=O)c2ccc3c(=O)n(CCCN4CCCC4=O)c(=S)[nH]c3c2)cc1 was read as GDH-TPI inh inactive, RecA splice inh inactive, Mtb FBA inh inactive and CCHF vOTU inh inactive.
For CC(C)CCN(C(=O)c1cn2ccccc2n1)c1c(N)n(Cc2ccccc2)c(=O)[nH]c1=O the results were GDH-TPI inh inactive, Mtb FBA inh inactive and CCHF vOTU inh inactive.
For CCC(=O)/C=C1\Sc2ccc(OC)cc2N1CC the results were GDH-TPI inh 31.1, RecA splice inh inactive, Mtb FBA inh inactive and CCHF vOTU inh inactive.
`O=C(Nc1ccc2c(c1)OCCO2)C1C(=O)Nc2ccccc2C(=O)N1C1CCCCC1` (centres undefined) gave CCHF vOTU inh inactive.
`C=CCn1c(-c2cccc(OC)c2)nc2nc3ccccc3nc21` gave GDH-TPI inh 54, RecA splice inh inactive, Mtb FBA inh inactive and CCHF vOTU inh inactive.
Screening COc1cc(OC)cc(C2C(C#N)=C(N)Oc3n[nH]c(-c4cccnc4)c32)c1 (centres undefined) returned GDH-TPI inh inactive, RecA splice inh 50, Mtb FBA inh inactive and CCHF vOTU inh inactive.
Screening CCc1nn2c(NCCOC)cc(C)nc2c1-c1ccc(F)cc1 returned GDH-TPI inh inactive, RecA splice inh inactive, Mtb FBA inh inactive and CCHF vOTU inh inactive.
`CC1=C2NC(N)=[N+](Cc3ccccc3)CC2n2c(=O)n(-c3ccccc3)c(=O)n2C1` (centres undefined) gave CCHF vOTU inh inactive.
Cc1ccc(NC(=S)Nc2ccc3nc(-c4ccccn4)c(-c4ccccn4)nc3c2)cc1C was read as GDH-TPI inh 31.5 and Mtb FBA inh inactive.
COc1ccc2c(C)cc(=S)[nH]c2c1 was read as GDH-TPI inh inactive, RecA splice inh inactive, Mtb FBA inh inactive and CCHF vOTU inh inactive.
`CNc1oc(-c2ccccc2F)nc1S(=O)(=O)c1ccc(C)cc1` gave GDH-TPI inh inactive, Mtb FBA inh inactive and CCHF vOTU inh inactive.
Cc1ccc(C)c(S(=O)(=O)N2CCCOC2CNC(=O)C(=O)NC2CC2)c1 (centres undefined) was read as GDH-TPI inh inactive, RecA splice inh inactive, Mtb FBA inh inactive and CCHF vOTU inh inactive.
COc1ccc(NS(=O)(=O)c2cc(NC(=O)c3ccc(=O)[nH]n3)ccc2N2CCOCC2)cc1 was read as GDH-TPI inh inactive, Mtb FBA inh inactive and CCHF vOTU inh inactive.
`Cc1nn2cnnc2c(C)c1Cc1c(F)cccc1Cl` gave GDH-TPI inh inactive, RecA splice inh inactive, Mtb FBA inh 141 and CCHF vOTU inh inactive.
CCN(CC)CCNC(=O)c1ccc(NC(=O)/C=C/c2cc(OC)c(OC)c(OC)c2)cc1 was read as GDH-TPI inh 36.5, RecA splice inh inactive, Mtb FBA inh inactive and CCHF vOTU inh inactive.
Nn1cnc2c(c1=O)C1(CCCCC1)Cc1ccccc1-2 was read as GDH-TPI inh inactive, RecA splice inh inactive, Mtb FBA inh inactive and CCHF vOTU inh inactive.
For CC(C)N(Cc1ccccc1)C(=O)COC(=O)c1cnc(Cl)c(Cl)c1 the results were GDH-TPI inh inactive, Mtb FBA inh inactive and CCHF vOTU inh inactive.
For Cc1cc(NCCCCO)n2c(nc3ccccc32)c1C#N the results were GDH-TPI inh inactive, RecA splice inh inactive, Mtb FBA inh active and CCHF vOTU inh inactive.
For CCOC(=O)c1cnn2c(C)cc(-c3ccc(F)cc3)nc12 the results were GDH-TPI inh inactive, RecA splice inh inactive, Mtb FBA inh 60.4 and CCHF vOTU inh inactive.
For CCOc1cc(/C=N\Nc2ncc(F)c(N3CCOCC3)n2)ccc1Oc1nc(Cl)ncc1F the results were GDH-TPI inh 33, RecA splice inh inactive, Mtb FBA inh inactive and CCHF vOTU inh inactive.
For N#C/C(=C\c1cccs1)C(=O)NCc1cccnc1 the results were GDH-TPI inh 35.8, RecA splice inh inactive, Mtb FBA inh inactive and CCHF vOTU inh inactive.
Screening CCOC(=O)N1CCC(Nc2c(-c3ccccc3)c(=O)c2=O)CC1 returned GDH-TPI inh inactive, RecA splice inh inactive, Mtb FBA inh inactive and CCHF vOTU inh inactive.
For CC(C)(OC(=O)c1cccs1)c1cc2ccccc2c(=O)o1 the results were GDH-TPI inh inactive, Mtb FBA inh inactive and CCHF vOTU inh inactive.
For CCCS(=O)(=O)NC(=O)C1(C)CCCN(C(=O)c2c(-c3ccccc3)noc2C)C1 (centres undefined) the results were GDH-TPI inh inactive, Mtb FBA inh inactive and CCHF vOTU inh inactive.
`CCc1ccc(OC2(C)CCN(Cc3ccc(SC)cc3)C2)cc1` (centres undefined) gave GDH-TPI inh inactive, Mtb FBA inh inactive and CCHF vOTU inh inactive.
For O=C(COC(=O)c1cccc(Cl)c1)NC1CCS(=O)(=O)C1 (centres undefined) the results were GDH-TPI inh inactive, Mtb FBA inh inactive and CCHF vOTU inh inactive.
Screening CSc1ccc(/C=N/NC(=O)c2cccc(O)c2)cc1 returned GDH-TPI inh 49.2, RecA splice inh inactive, Mtb FBA inh inactive and CCHF vOTU inh inactive.
Cc1c(CC(=O)NCCCC(=O)O)c(=O)oc2cc3c(cc12)CCC(C)(C)O3 was read as GDH-TPI inh inactive, RecA splice inh inactive, Mtb FBA inh active and CCHF vOTU inh inactive.
`COC(=O)c1c(-c2ccc(S(C)(=O)=O)cc2)sc2cc(OC)ccc12` gave GDH-TPI inh inactive, Mtb FBA inh 189.9 and CCHF vOTU inh inactive.
Screening COc1cccc(/C=C/c2[nH]c(=O)[nH]c(=O)c2[N+](=O)[O-])c1O returned GDH-TPI inh inactive, RecA splice inh inactive, Mtb FBA inh inactive and CCHF vOTU inh inactive.

Screens: PubChem BioAssay, several laboratories
